The supplement of paper PMC11634586
Structures can show the parent of a compound that is named as a salt. Values without a mark were called inactive.

What follows are compounds tested on NCI-H1688 (assay: inhibition of cell viability relative to untreated control (fraction); higher = stronger growth inhibition, active = 0.5 or more). Settings: 30 µM; 24 h.
In short: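 After seeding at 3 × 10^3 cells/well in 96-well plates and a 24 h wait, NCI-H1688 small cell lung cancer cells received a natural compound library (TargetMol) at 30 µM for 24 h, kept at 37°C with 5% CO2. Triplicate readings of Cell Counting Kit-8 absorbance at 450 nm measured viability. Each value is the inhibition of cell viability as a fraction, derived from viability normalised to untreated cells.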

Row | SMILES | inhibition of cell viability
1 | C[N+]1(C)CCCC1C(=O)O (stereo not drawn) | 0.205
2 | COc1cc2c(c(OC)c1OC)-c1c(cc3c(c1OC)OCO3)CC(C)C(C)C2 (stereo not drawn) [Schizandrin B] | -0.0395
3 | O=C(O)CCCC[C@@H]1CCSS1 [Thioctic acid] | -0.0532
4 | CC(=O)O[C@@]12CO[C@@H]1C[C@H](O)[C@@]1(C)C(=O)[C@H](O)C3=C(C)[C@@H](OC(=O)[C@H](O)[C@@H](NC(=O)OC(C)(C)C)c4ccccc4)C[C@@](O)([C@@H](OC(=O)c4ccccc4)[C@H]21)C3(C)C [Docetaxel] | 0.493
5 | NC(=O)c1cccnc1 [Nicotinamide] | 0.0846
6 | COc1ccc(-c2oc3c(CC=C(C)C)c(O[C@@H]4O[C@H](CO)[C@@H](O)[C@H](O)[C@H]4O)cc(O)c3c(=O)c2O[C@@H]2O[C@@H](C)[C@H](O)[C@@H](O)[C@H]2O)cc1 [Icariin] | 0.041
7 | CN1c2ccccc2C(=O)N2CCc3c([nH]c4ccccc34)C21 (stereo in doubt) [Evodiamine] | 0.848 (active)
8 | N[C@@H](Cc1c[nH]c2ccc(O)cc12)C(=O)O [L-5-Hydroxytryptophan] | 0.0989
9 | C[C@H]1[C@H](C)CC[C@]2(C(=O)O[C@@H]3O[C@H](CO[C@@H]4O[C@H](CO)[C@@H](O[C@@H]5O[C@H](C)[C@H](O)[C@@H](O)[C@H]5O)[C@H](O)[C@H]4O)[C@@H](O)[C@H](O)[C@H]3O)CC[C@]3(C)C(=CC[C@@H]4[C@@]5(C)C[C@@H](O)[C@H](O)[C@@](C)(CO)[C@@H]5CC[C@]43C)[C@H]12 [Asiaticoside] | 0.145
10 | C[n+]1cc2c3c(ccc2c2ccc4cc5c(cc4c21)OCO5)OCO3 [Sanguinarine chloride] | 0.982 (active)
11 | C[C@H]1COC2=C1C(=O)C(=O)c1c2ccc2c1CCCC2(C)C [Cryptotanshinone] | 1 (active)
12 | COc1cc(/C=C/C(=O)O)cc(OC)c1OC [3,4,5-Trimethoxycinnamic acid] | 0.124
13 | Cc1[nH]ccc2c1[nH]c1cc(=O)ccc12 [Harmol] | 0.664 (active)
14 | CC(=O)C1=C(O)C=C2Oc3c(C(C)=O)c(O)c(C)c(O)c3C2(C)C1=O (stereo in doubt) [Usnic Acid] | 0.273
15 | C[n+]1cccc(C(=O)[O-])c1 [Trigonelline hydrochloride] | -0.14
16 | O=P(O)(O)O[C@H]1[C@H](OP(=O)(O)O)[C@@H](OP(=O)(O)O)[C@H](OP(=O)(O)O)[C@@H](OP(=O)(O)O)[C@H]1OP(=O)(O)O [Phytic acid] | -0.0495
17 | CC[C@H]1OC(=O)[C@H](C)[C@@H](O[C@H]2C[C@@](C)(OC)[C@@H](O)[C@H](C)O2)[C@H](C)[C@@H](O[C@@H]2O[C@H](C)C[C@H](N(C)C)[C@H]2O)[C@](C)(O)C[C@@H](C)C(=O)[C@H](C)[C@@H](O)[C@]1(C)O [Erythromycin] | 0.0155
18 | O=c1c(-c2ccc(O)cc2)coc2cc(O)cc(O)c12 [Genistein] | 0.7 (active)
19 | COc1cc(C(C)=O)ccc1O [Acetovanillone] | 0.213
20 | COc1cc2ccc(=O)oc2cc1OC [Scoparone] | -0.0332
21 | C=C1CC[C@@H]2[C@](C)(CO)[C@H](O)CC[C@@]2(C)[C@H]1C/C=C1\C=COC1=O [Dehydroandrographolide] | 0.14
22 | COc1cc2c(cc1OC)-c1cc3ccc(OC)c(OC)c3c[n+]1CC2 [Palmatine chloride] | 0.0401
23 | CC1(C)CC[C@]2(C(=O)O)CC[C@]3(C)C(=CC[C@@H]4[C@@]5(C)CC[C@H](O)[C@@](C)(CO)[C@@H]5CC[C@]43C)[C@@H]2C1 [Hederagenin] | 0.274
24 | O=C(O)c1ccc(O)c(O)c1 [Protocatechuic acid] | 0.00558
25 | O=C(CCc1ccc(O)cc1)c1c(O)cc(O)cc1O [Phloretin] | -0.0149
26 | O=C(O)[C@H]1O[C@@H](Oc2cc3oc(-c4ccc(O)cc4)cc(=O)c3c(O)c2O)[C@H](O)[C@@H](O)[C@@H]1O [Scutellarin] | -0.14
27 | O=C1c2c(O)cc(O)cc2O[C@H](c2cc(O)c(O)c(O)c2)[C@H]1O [Dihydromyricetin] | 0.596 (active)
28 | COc1ccc2cc3[n+](cc2c1OC)CCc1cc2c(cc1-3)OCO2 [Berberine hydrochloride] | -0.108
